Pf Dd2 growth: inhibitors of Plasmodium falciparum Dd2 growth. Potency, µM (titrated, usually from 28.9 µM), without a hit: at the top dose activity, negative = inhibition, hits mostly inhibitors. P. falciparum Dd2 growth, SYBR Green, 72 h. 120,000 tested, 4.3% active; active = well fitted inhibition curve with a large enough effect;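 also: plate controls were DMSO vehicle for no effect and reference drug for full effect; nearly all actives have a fitted effect of over 65% in size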
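Readout: SYBR Green fluorescence, 485 nm excitation, 535 nm emission, after ~16 h lysis at 37C. Before that, Dd2-infected red cells (2.5% hematocrit) grew 72 h with compound, 29 uM top final concentration.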
* = called active by the depositor; i = inactive; [ ] = dose if it differs, or a comment. The full list was thinned out, with hits kept by preference. Potency is read from the fitted curve at half-maximal effect.

SMILES	Pf Dd2 growth
CCN(CC)S(=O)(=O)c1ccc(C(=O)NCCSc2c(-c3ccc(F)cc3)[nH]c3ccccc23)cc1	6.3µM*
CC(C)NC(=O)C[C@@H]1C[C@H]2O[C@H](CNC(=O)N3CCOCC3)[C@@H](O)[C@H]2O1	9%[44.1 µM]
Cc1nn(C)c(C)c1CCN(C)C(=O)[C@H]1CN(Cc2ccccc2)C[C@H]1C(=O)O	i
CC(C)N1C[C@@H]2C[C@H]1C(=O)N(CC1CC1)c1ccccc1O2	11µM*
COc1ccc(F)c(CN2CCCC(O)(CN3CCC(CO)CC3)C2=O)c1 (centres undefined)	-19%
CN1CCN(c2nc3c(c(=O)[nH]2)CCN(Cc2cc(F)cc(F)c2)CC3)CC1	i[5.79 µM]
O=C(CSc1nc2c([nH]c3ccccc32)c(=O)n1-c1ccc(Cl)cc1)c1ccccc1	56%
O=C(Nc1ccc2ncnc(N3CCCC3)c2c1)c1ccc(OC(F)(F)F)cc1	-20%
N#Cc1cccc(NC(=O)CCn2ccn3nc4c(c3c2=O)CCCC4)c1	i
CNC(=O)[C@@H]1CN(C(=O)NCc2ccccc2)C[C@H]1c1nc(C)no1	-10%
CCC[C@H]1CN(S(=O)(=O)c2ccc(CC)s2)C[C@@H]1N	-21%
C#CCN(C)C(=O)C[C@@H]1c2nc(NC(=O)COC)sc2C[C@@H]2[C@](C)(CO)[C@H](O)CC[C@]21C	1%
O=C(NC[C@H]1O[C@@H](CO)[C@@H](O)[C@H]1N1CCN(c2ccc(F)cc2)CC1)c1ccco1	8%
Cc1cccc(NC(=O)Cn2c(N3CCCCC3)nc(C)c(C)c2=O)c1	i
CCOc1ccc(NC(=O)Cn2cc(C(=O)c3ccc(C)c(C)c3)c(=O)c3cc(OC)c(OC)cc32)cc1	12%
CCCS(=O)(=O)N1CC[C@H](c2nc(C)no2)[C@H](NC(=O)COC)C1	i[5.79 µM]
Cc1cnc(C(=O)NC2C[C@H]3CC[C@@H](C2)N3C(=O)c2sccc2C)cn1 (some centres undefined)	i
COCCn1c(C)cnc1CCNS(=O)(=O)c1c(C)nn(C)c1C	31%
COc1cccc(CN2CC(Oc3ccccc3C(=O)NCc3ccccc3)C2)c1	3.5µM*
Cc1ccc(C)c(CN2CCC3(CC2)[C@H](O)C[C@@H]3OCCN)c1	-4%
CCOC(=O)c1c(C)oc2nc(C)nc(NCC3CCN(Cc4cc(C)ccc4C)CC3)c12	-3%
COCCN1C(=O)c2cccn2CC1CNC(=O)Cc1ccccc1F (centres undefined)	-5%
Cc1noc(C)c1-c1cc(-c2ccc3c(c2)C(=O)NC3)cn2cncc12	i
CN(C)c1ccc(CN2CCC3(CC2)C(=NC2CCCCC2)NC(=O)N3c2cccnc2)cc1	7%
Cc1ccsc1C(=O)NCC1Cn2cccc2CN1C (centres undefined)	-9%
SMILES	Pf Dd2 growth
COc1cccc(C2C(C(=O)Nc3ccccc3)=C(C)Nc3nc(-c4ccccc4)nn32)c1 (centres undefined)	-28%
COc1cccc(CC(=O)Nc2ccc3c(N4CCCCC4)ncnc3c2)c1	11µM*
Cc1cccc(Cn2c(SCc3ccc(C(=O)NCCc4ccccc4)cc3)nc3ccncc32)c1	3.2µM*
CCc1nc2c(c(-c3ccc(Cl)cc3)n1)CN(C(=O)C1CCCC1)CC2	i
CC(=O)NC[C@@H]1C=C(C)[C@H](Cc2nc3ccccc3n2C)C[C@H]1C(C)C	i
O=C(NCc1ccc(F)cc1)N1CCCC(Cn2cnc3cccnc32)C1 (centres undefined)	-2%
Cc1cc(F)ccc1OC1CN(CC2CCCCC2)C1	8.9µM*
CC(C)(O)CCc1cccc(C(=O)NCCOc2cccc3cccnc23)c1	-9%
Cc1ccc(C2Cn3cnc(C(=O)N4CCC(C(=O)NCc5cccc(F)c5)CC4)c3CO2)cc1 (centres undefined)	-15%
CC1=C[C@@H](CNC2CCOCC2)[C@H](C(C)C)C[C@H]1Cc1nc2ccc(Cl)cc2[nH]1	7.1µM*
CC(C)(C)OC(=O)N1CCC(c2c(C(=O)N3CCN(C(=O)c4ccco4)CC3)cnn2-c2ccccc2)CC1	-9%
O=C(Nc1ccc(Cl)cc1)c1ccc2c(c1)N(Cc1ccccc1)CCS2	4.5µM*
Cc1ccc(-c2noc([C@@H]3CCCN3C(=O)CCCc3ccccc3)n2)cc1	11µM*
Cc1ccc(-c2cnc(C3CC3)o2)cc1S(=O)(=O)Nc1cccc(C#N)c1	-3%
CC1=C[C@@H](CN(C)CCO)[C@H](C(C)C)C[C@H]1Cc1nnc(-c2ccc(C)cc2)o1	10µM*
Cc1cc(C(=O)N2CC(F)(F)C[C@H]2c2nnc(C3CC3)o2)c(C)o1	-3%
COc1ccc(OCC(=O)Nc2ccc(-c3nc4cc(Cl)ccc4o3)cc2)cc1	5%
CC(=O)NC1CC2(CCN(C(=O)CCC(=O)OC(C)(C)C)CC2)Oc2ccccc21 (centres undefined)	5%
COCCN1C(=O)[C@@H]2C[C@@H](CN2C)Oc2ccccc21	-14%[44.1 µM]
COc1cccc(S(=O)(=O)N2CCC(Cc3nncn3C)CC2)c1	-4%
O=[S+]1([O-])NCC2(CCN(Cc3ccc(Cl)cc3)C2)Oc2ccncc21 (centres undefined)	-9%
NC1(C(=O)N2CCCC(N3CCN(Cc4ccc5c(c4)OCO5)CC3)C2)CC1 (centres undefined)	-17%
O=C(Cc1cccn1-c1cccc(Cl)c1)NCc1ccc(N2CCOCC2)cc1	-30%
COc1ccc(-c2ncc[nH]2)cc1	18%[44.1 µM]
COCCNC(=O)[C@@H]1C[C@@H](O)CN1C1CCN(C(=O)CCc2c[nH]c3ccccc23)CC1	-13%
SMILES	Pf Dd2 growth
C=CCc1ccccc1OCCN(C)Cc1ccc(S(C)(=O)=O)cc1	-14%
COCCC1(NS(=O)(=O)N(C)C)CCN(S(C)(=O)=O)CC1	i
O=C(NCc1ccco1)NC1CCc2nnc(C3CC3)n2CC1 (centres undefined)	2%
CC(=O)NC[C@H]1CCN(S(=O)(=O)c2ccc3c(c2)OCCO3)C[C@H]1N(C)C	0%
CN1C(=O)C2(CCN(S(=O)(=O)c3ccccc3)C2)c2ccccc21 (centres undefined)	-21%[44.1 µM]
Cn1ccnc1CN1C(=O)CO[C@H]2CN(C(=O)c3cccnc3)C[C@H]21	i
COc1cccc(CC(=O)N2CCCn3nc(C)c(-c4ccccc4Oc4ccccc4)c32)c1	13µM*
CC1=C[C@@H](CNC(=O)C2CCCCC2)[C@H](C(C)C)C[C@H]1Cc1nc2ccccc2n1C	10µM*
NC(=O)C1CCN(c2ncncc2-c2nc(-c3ccccc3)no2)CC1	-21%
Cc1ccc(NC(=O)N2CCC(CCNC(=O)CCCc3ccccc3)CC2)cc1	i
CC(=O)N[C@@H]1CN(Cc2ccc(F)c(Br)c2)C[C@H]1CO	-26%
Cc1ccc(NC(=O)N2CCN(c3nnnn3-c3cccc(C(F)(F)F)c3)CC2)cc1F	7.9µM*
Cc1ccc(CCNC(=O)CN2C(=O)COc3ccc(S(=O)(=O)N4CCC(C)CC4)cc32)cc1	-20%
CC(=O)N1CCCN(C(=O)[C@@H]2Cc3cn(C)c4cccc(c34)[C@H](CC(C)C)N2)CC1	-6%[44.1 µM]
COc1ccc(/C=C\c2onc(C)c2S(=O)(=O)N2CCC(C(=O)Nc3cccc(OC)c3)CC2)cc1	8.9µM*
CCOc1ccccc1NC(=O)Cn1c(-c2ccc(F)cc2)nc(C)cc1=O	-19%
CO[C@H]1[C@H](NC(=O)c2cc3ccccc3[nH]2)c2ccccc2C12CCNCC2	-5%
